In ChEMBL document CHEMBL1157539, “Thousands of chemical starting points for antimalarial lead identification” (Nature, 2010):

System: HepG2
Experiment: GSK_TCMDC: Percent inhibition of human HepG2 cell line. Test compounds present at 10uM.
Format: functional

Row | SMILES | Inhibition [%]
1 | CCNc1cc(C(=O)N[C@@H](Cc2ccccc2)[C@H](O)CNC2C3CC4CC(C3)CC2C4)cc(N2CCCCS2(=O)=O)c1.Cl (stereo partly drawn) | 0
2 | COc1cc2nc(NCCc3ccccc3)nc(NCCc3ccccc3)c2cc1OC | 99
3 | CCN1CCN(c2cc(C)c3cc(NC(=O)c4cccc(C(F)(F)F)c4)ccc3n2)CC1 | 24
4 | Clc1ccc2c(Cl)c(CNCCCNc3nc4ccccc4[nH]3)[nH]c2c1 | 38
5 | Cc1cc(N[C@@H](Cc2ccccc2)C(=O)NCCOc2ccccc2)nc(Nc2ccccc2)n1.O=C(O)C(F)(F)F | 2
6 | Cc1cccc2nc(-c3cccc(-c4ccc(NC(=O)Cc5ccc[n+]([O-])c5)cc4)c3)[nH]c12 | 11
7 | COc1ccc(-c2ccc(NC(=O)c3cccc(Cl)c3)cc2)cc1CN(C)CCN(C)C.O=C(O)C(F)(F)F | 22
8 | Cc1cccc2nc(-c3ccc(-c4ccc(NC(=O)C(C)CN5CCN(C)CC5)cc4)s3)[nH]c12 (stereo not drawn) | 17
